The source of these data is PubChem BioAssay (Tox21).

Experiment [1] is described as follows: qHTS assay to identify small molecule antagonists of the retinoid acid receptor (RAR) signaling pathway - cell viability counter screen (AID 1159551). Further: nearly all actives have a fitted effect of over 35% in size. Further: potency means the concentration at half of the fitted maximal effect. The settings on record: C3RL4 cells viability, ATP luminescence (CellTiter-Glo), 6 h; series mostly up to 92.4 µM. A digest of the protocol:
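Cytotoxicity counter screen in C3RL4 cells: 6 h compound exposure with 1 uM retinol (final), viability from cellular ATP by luminescence.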
For orientation: In qHTS, concentration-response curves come from the screen itself.

Experiment [2] in a line: qHTS assay to identify small molecule agonists of the RXR signaling pathway - cell viability counter screen (AID 1159529). Further: potency means the concentration at half of the fitted maximal effect; nearly all actives have a fitted effect of over 50% in size. The settings on record: RXR-alpha-bla HEK293T viability, CellTiter-Glo, 16 h; series mostly up to 76.8 µM. A digest of the protocol: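 Luminescence from CellTiter-Glo (30 min, RT) measured viability in the same wells as the beta-lactamase reporter readout. Cells: GeneBLAzer RXR-alpha HEK 293T, 2% charcoal-stripped FBS. Compound exposure 16 hr, 37 C.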

The nature of experiment [3]: qHTS assay to identify small molecule agonists of the estrogen related receptor (ERR) signaling pathway (AID 1224820). Conditions: ERR reporter cell line, luciferase agonist mode; series mostly up to 92.2 µM. A digest of the protocol: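 Cells: ERR line from NTP, 2,000/well. Pre-incubation 6 h, 37 C/5% CO2. Compound (DMSO) pin transfer, 18 h 37 C. One-Glo, 30 min RT, luminescence.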

A short description of experiment [4]: qHTS assay to identify small molecule agonists of the estrogen related receptor signaling pathway with the pleiotropic PPARgamma coactivator (PGC) (AID 1224823). Conditions: ERR/PGC reporter cell line, luciferase agonist mode; series mostly up to 92.2 µM. A digest of the protocol:
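Steps: plate PGC/ERR cells at 2,000 cells/well; incubate 6 h, 37 C/5% CO2; pin-transfer compounds (DMSO); incubate 18 h, 37 C; add One-Glo; 30 min RT; read luminescence.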

The nature of experiment [5]: qHTS assay to identify small molecule antagonists of the retinoic acid receptor (RAR) signaling pathway (AID 1159552; further: nearly all actives have a fitted effect of over 50% in size; further: potency means the concentration at half of the fitted maximal effect). Conditions: C3RL4 RARE luciferase reporter, retinol-stimulated, 6 h; series mostly up to 92.4 µM. A digest of the protocol: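 Luminescence from a RARE luciferase reporter in C3RL4 cells served as read-out. Cells received compounds together with 1 uM final retinol and incubated 6 hr at 37 C before detection reagent was added for 30 min at room temperature.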

SMILES strings stand for the structures. “And” between values parts separate entries of the source, which are not always exact repeats. Equal entries are not always repeated. Results filed as inconclusive are left out. Where a structure was tested more than once in an assay, its records may differ in their call. The source made the active and inactive calls. The call rests on the fitted dose curve; in most records, active means well fitted curve in the direction sought with a large enough effect in the repeat runs; inconclusive means weak or mixed curves; inactive means no such curve, though single readings can be large; an effect the other way counts as inactive or inconclusive.

Take `CC[C@H]1C[C@@H]2C[C@H]3c4[nH]c5ccc(OC)cc5c4CCN(C2)[C@@H]13`: the Potency result in experiment [1] was “inactive”.

Regarding `CCCN(CCC)c1c([N+](=O)[O-])cc(S(N)(=O)=O)cc1[N+](=O)[O-]`, the Potency in experiment [2] is 43.6 µM (active); in experiment [1], 58.1 µM (active). The outcome in experiment [3] and in experiment [4] was inactive.

As for `Clc1ccc(COC(Cn2ccnc2)c2ccc(Cl)cc2Cl)cc1` (centres undefined), the Potency in experiment [2] was 32.3 µM (active) and 38.7 µM (active); in experiment [5] it was 50.8 µM (active) and 48.4 µM (active) and inactive.

As for `C[CH2][Hg][N]1C(=O)C2C(C1=O)C1(Cl)C(Cl)=C(Cl)C2(Cl)C1(Cl)Cl` (centres undefined), the Potency in experiment [2] is 4.14 µM (active); in experiment [5], 11.6 µM (active).

In the case of `Cc1cc(N=Nc2ccccc2C)ccc1N`, the Potency in experiment [2] was 54.9 µM (active) and 43.6 µM (active). In addition, the Potency entry in experiment [5] is “inactive”.

`Oc1c(Br)c(Br)c(Br)c(Br)c1Br`: in experiment [1], the Potency result was “inactive”.

As to `COc1ccc(N)cc1N`, the Potency entry in experiment [1] was “inactive”.

As for `C[C@]12CC[C@H](O)C[C@H]1CC[C@@H]1[C@@H]2C[C@@H](O)[C@]2(C)[C@@H](C3=CC(=O)OC3)CC[C@]12O`, the Potency entry in experiment [1] was “inactive”.
